Records with an inconclusive call do not appear. The source made the active and inactive calls. Calls come from the whole dose curve; as a rule, active = well fitted cell-killing curve with a large enough effect; inconclusive = small, poorly fitted or top-dose-only effect, or effect the other way; inactive = flat fitted curve, though single readings scatter. Where a SMILES comes first, the peptide text is derived from it. [ ]: non-standard residue; d: D form. dPhe(4-Cl) = N[C@H](Cc1ccc(Cl)cc1)C(=O)O; d2Nal = N[C@H](Cc1ccc2ccccc2c1)C(=O)O; dCit = NC(=O)NCCC[C@@H](N)C(=O)O; d3Pal = N[C@H](Cc1cccnc1)C(=O)O
How the values were obtained:
Test in all cases: Primary qHTS to identify gynecologic anti-cancer compounds using libraries of approved drugs and bioactive compounds (AID 1345084); note: nearly all actives have a fitted effect of over 55% in size
C33A = settings: Gynecologic cancer cell panel viability, ATPlite luminescence, 48 h; series mostly up to 57.5 µM
Procedure, shortened: (§1)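 Cells, 1,000 per well, were allowed to settle for 16 h at 37 C before compound addition. Five concentrations were tested for 48 h, and viability was read by ATPlite luminescence after 15 min at room temperature.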

CAOV3 = settings: Gynecologic cancer cell panel viability, ATPlite luminescence, 48 h; series mostly up to 57.5 µM
Procedure, shortened: as §1

CASKI = settings: Gynecologic cancer cell panel viability, ATPlite luminescence, 48 h; series mostly up to 57.5 µM
Procedure, shortened: as §1

Es-2 = settings: Gynecologic cancer cell panel viability, ATPlite luminescence, 48 h; series mostly up to 57.5 µM
Procedure, shortened: as §1

HeLa = settings: Gynecologic cancer cell panel viability, ATPlite luminescence, 48 h; series mostly up to 57.5 µM
Procedure, shortened: as §1

Hek293T = settings: Gynecologic cancer cell panel viability, ATPlite luminescence, 48 h, control line for the selectivity index; series mostly up to 57.5 µM
Procedure, shortened: as §1

JEG-3 = settings: Gynecologic cancer cell panel viability, ATPlite luminescence, 48 h; series mostly up to 57.5 µM
Procedure, shortened: as §1

OV90 = settings: Gynecologic cancer cell panel viability, ATPlite luminescence, 48 h; series mostly up to 57.5 µM
Procedure, shortened: as §1

PA-1 = settings: Gynecologic cancer cell panel viability, ATPlite luminescence, 48 h; series mostly up to 57.5 µM
Procedure, shortened: as §1

Tov-21-G = settings: Gynecologic cancer cell panel viability, ATPlite luminescence, 48 h; series mostly up to 57.5 µM
Procedure, shortened: as §1

Tov112D = settings: Gynecologic cancer cell panel viability, ATPlite luminescence, 48 h; series mostly up to 57.5 µM
Procedure, shortened: as §1
% is set by controls: 0 for no effect and ±100 for the full control effect.

CC(C)(C)CCN1C[C@@H]2C(CNC(=O)c3cc(Cl)cc(Cl)c3)[C@@H]2C1 (some centres not stated)
inactive: Potency (C33A) | Potency (CAOV3) | Potency (CASKI) | Potency (Es-2) | Potency (HeLa) | Potency (Hek293T) | Potency (JEG-3) | Potency (OV90) | Potency (PA-1) | Potency (Tov-21-G) | Potency (Tov112D)

CCCOc1ccc(-c2nc(OC)c3ccccc3n2)cc1
inactive: Potency (C33A) | Potency (CAOV3) | Potency (CASKI) | Potency (Es-2) | Potency (HeLa) | Potency (Hek293T) | Potency (JEG-3) | Potency (OV90) | Potency (PA-1) | Potency (Tov-21-G) | Potency (Tov112D)

COc1ccc([C@@H]2OC[C@H]3[C@@H]2CO[C@@H]3c2ccc(OC3OC(CO)C(O)C(O)C3O)c(OC)c2)cc1OC (some centres not stated)
inactive: Potency (C33A) | Potency (CAOV3) | Potency (CASKI) | Potency (Es-2) | Potency (HeLa) | Potency (Hek293T) | Potency (JEG-3) | Potency (OV90) | Potency (PA-1) | Potency (Tov-21-G) | Potency (Tov112D)

CC1OC(OC2C(OC3C(O[C@H]4CC[C@@]5(C)C(CC[C@]6(C)C5C(=O)C=C5C7CC(C)(C)CC(O)[C@]7(C)CC[C@]56C)C4(C)C)OC(C(=O)O)C(O)C3O)OCC(O)C2O)C(O)C(O)C1O (some centres not stated)
inactive: activity change, negative = cytotoxicity (C33A) -11.1% [at 11.6 µM] | activity change, negative = cytotoxicity (CAOV3) -11.1% [at 11.6 µM] | activity change, negative = cytotoxicity (CASKI) -7.33% [at 11.6 µM] | activity change, negative = cytotoxicity (Es-2) -2.72% [at 11.6 µM] | activity change, negative = cytotoxicity (HeLa) 6.46% [at 11.6 µM] | activity change, negative = cytotoxicity (Hek293T) -13.7% [at 11.6 µM] | activity change, negative = cytotoxicity (JEG-3) -7.16% [at 11.6 µM] | activity change, negative = cytotoxicity (OV90) -4.31% [at 11.6 µM] | activity change, negative = cytotoxicity (PA-1) -3.12% [at 11.6 µM] | activity change, negative = cytotoxicity (Tov-21-G) 2.59% [at 11.6 µM] | activity change, negative = cytotoxicity (Tov112D) -1.77% [at 11.6 µM]

C=C[C@@](C)(O)CC/C=C(\C)C(=O)O[C@@H]1[C@@H]2O[C@]2(C)[C@H]2[C@H](O[C@@H]3O[C@H](CO)[C@@H](O)[C@H](O)[C@H]3O)OC=C[C@@]12O
inactive: Potency (C33A) | Potency (CAOV3) | Potency (CASKI) | Potency (Es-2) | Potency (HeLa) | Potency (Hek293T) | Potency (JEG-3) | Potency (OV90) | Potency (PA-1) | Potency (Tov-21-G) | Potency (Tov112D)

CC(=O)N[C@H](Cc1ccc2ccccc2c1)C(=O)N[C@H](Cc1ccc(Cl)cc1)C(=O)N[C@H](Cc1cccnc1)C(=O)N[C@@H](CO)C(=O)N[C@@H](Cc1ccc(O)cc1)C(=O)N[C@H](CCCNC(N)=O)C(=O)N[C@@H](CC(C)C)C(=O)N[C@@H](CCCN=C(N)N)C(=O)N1CCC[C@H]1C(=O)N[C@H](C)C(N)=O (Ac-[d2Nal][dPhe(4-Cl)][d3Pal]SY[dCit]LRP[dA]-NH2)
inactive: Potency (C33A) | Potency (CAOV3) | Potency (CASKI) | Potency (Es-2) | Potency (HeLa) | Potency (Hek293T) | Potency (JEG-3) | Potency (OV90) | Potency (PA-1) | Potency (Tov-21-G) | Potency (Tov112D)

COC(=O)C1=C2Nc3ccccc3C23CCN2CCCC(C(C)O)(C1)C23 (configuration not stated)
inactive: Potency (C33A) | Potency (CAOV3) | Potency (CASKI) | Potency (Es-2) | Potency (HeLa) | Potency (Hek293T) | Potency (JEG-3) | Potency (OV90) | Potency (PA-1) | Potency (Tov-21-G) | Potency (Tov112D)

CC(C)(C)OC(=O)N1CCC(OCc2nc(-c3ccncc3)no2)CC1
inactive: Potency (C33A) | Potency (CAOV3) | Potency (CASKI) | Potency (Es-2) | Potency (HeLa) | Potency (Hek293T) | Potency (JEG-3) | Potency (OV90) | Potency (PA-1) | Potency (Tov112D)

CO[C@H]1O[C@@H]2O[C@]3(C)CC[C@H]4[C@H](C)CC[C@@H]([C@H]1C)[C@@]24OO3
inactive: Potency (C33A) | Potency (CAOV3) | Potency (CASKI) | Potency (Es-2) | Potency (HeLa) | Potency (Hek293T) | Potency (JEG-3) | Potency (OV90) | Potency (PA-1) | Potency (Tov-21-G) | Potency (Tov112D)

Cc1ccccc1CN1C2=NCCN2C(=O)C2=C1CCN(Cc1ccccc1)C2
inactive: Potency (C33A) | Potency (CAOV3) | Potency (CASKI) | Potency (Es-2) | Potency (HeLa) | Potency (Hek293T) | Potency (JEG-3) | Potency (OV90) | Potency (PA-1) | Potency (Tov-21-G) | Potency (Tov112D)

CC1=CC(=O)[C@]2(O[C@@H]3O[C@@H](C)[C@H](O)[C@@H](O)[C@H]3OC(=O)/C=C/c3ccccc3)C=CO[C@@H](O[C@@H]3O[C@H](CO)[C@@H](O)[C@H](O)[C@H]3O)[C@H]12
inactive: Potency (C33A) | Potency (CAOV3) | Potency (CASKI) | Potency (Es-2) | Potency (HeLa) | Potency (Hek293T) | Potency (JEG-3) | Potency (OV90) | Potency (PA-1) | Potency (Tov-21-G) | Potency (Tov112D)

CC(C)N(CCCCOCC(=O)NS(C)(=O)=O)c1cnc(-c2ccccc2)c(-c2ccccc2)n1
inactive: Potency (C33A) | Potency (CAOV3) | Potency (CASKI) | Potency (Es-2) | Potency (HeLa) | Potency (Hek293T) | Potency (JEG-3) | Potency (OV90) | Potency (PA-1) | Potency (Tov-21-G) | Potency (Tov112D)

CC(O)/C=C/C1C(C)C(O[C@@H]2O[C@H](CO)[C@@H](O)[C@H](O)[C@H]2O)C(O)CC1(C)C (some centres not stated)
inactive: Potency (C33A) | Potency (CAOV3) | Potency (CASKI) | Potency (Es-2) | Potency (HeLa) | Potency (Hek293T) | Potency (JEG-3) | Potency (OV90) | Potency (PA-1) | Potency (Tov-21-G) | Potency (Tov112D)

O=C(Nc1c(-c2cccs2)nc2ccccn12)c1ccc(Cl)cc1
inactive: Potency (C33A) | Potency (CAOV3) | Potency (CASKI) | Potency (Es-2) | Potency (HeLa) | Potency (Hek293T) | Potency (JEG-3) | Potency (OV90) | Potency (PA-1) | Potency (Tov112D)

Reference: PubChem BioAssay (NCATS)
